Experimental findings from PubChem BioAssay (EPA / NIEHS) are described below.

For one experiment, the target named is PGR (gene 5241) (UniProt P06401). Description: TOX21_PR_BLA_Followup_Antagonist_ratio: Tox21 HEK293 Progesterone Receptor (PR) Antagonism Beta-lactamase Follow-Up Assay, Ratio (AID 2283934; active = hit-call score of the fitted dose curve at least 0.9, where 1 is the maximum;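 also: PR-UAS-bla HEK293T cells stimulated with 1 nM R5020 agonist for 16 hr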). A digest of the protocol: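 Readout is the blue/green (ch2/ch1) substrate cleavage ratio after 2 hours at room temperature, following 16 hr co-treatment of PR-bla HEK293T cells with compound and 1nM promegestone. Multiplexed CellTiter-Glo viability flags cytotoxicity; DMSO baseline.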

Experiment [1] is described as follows: CEETOX_H295R_OHPROG_noMTC: CeeTox H295R High-throughput Steroidogenesis Assay for OH-Progesterone (OHPROG), maximum tolerated concentration (MTC) filtered results only (AID 2283914). The note with it: actives raise or lower the signal. The protocol: CEETOX_H295R is a cell-based, multiplexed-readout assay that uses H295R, a human adrenal gland cell line, with measurements taken at 48 hours after chemical dosing in a 96-well plate.CEETOX_H295R_OHPROG_noMTC is one of 12 assay component(s) measured or calculated from the CEETOX_H295R assay (11 hormones and 1 viability assay). It is designed to make measurements of hormone induction, a form of inducible reporter, as detected with absorbance signals by HPLC-MS-MS technology. The concentrations for these components have not been pre-filtered for the maximum tolerated concentration (MTC) based on the MTT assay (_noMTC).Data from the assay component CEETOX_H295R_OHPROG_noMTC was analyzed into 1 assay endpoint. This assay endpoint, CEETOX_H295R_OHPROG_noMTC, was analyzed with bidirectional fitting relative to DMSO as the negative control and baseline of activity. Using a type of inducible reporter, gain or loss-of-signal activity using HPLC-MS-MS was used to understand synthesis of 17alpha-hydroxyprogesterone in H295R cell line at 48hr of chemical exposure, without filtering concentrations for maximum tolerated concentration (MTC). To generalize the intended target to other relatable targets, this assay endpoint is annotated to the steroid hormone intended target family, where the subfamily is progestagens.
Cell culture and media preparation procedures were conducted in accordance with OECD Test No. 456 guidelines, with minor modifications. H295R cells (ATCC CRL-2128) were expanded for 5 passages and frozen in batches in liquid nitrogen. […] For steroid quantification, media samples were shipped to OpAns, LLC (Durham, NC) on dry ice, and samples were thawed to room temperature prior to liquid-liquid extraction. […] Steroid hormones were separated by HPLC, eluted using a reverse phase C18 gradient with electrospray positive ionization, followed by quantification by tandem mass spectrometry (MS/MS). Data were acquired on a MassHunter Workstation Acquisition version B03.01 (Agilent Technologies, Inc.) and processed using MassHunter Quantitative Analysis for QQQ. Accuracy was determined for each hormone analyte from 3 standards to determine upper and lower limits of quantification (ULOQ and LLOQ, respectively) using a 7-point standard curve. Precision and accuracy of the extraction and quantification methods were calculated as the percent relative standard deviation (%RSD) of the spiked standards and percent spiked standard recovered, respectively. The goal was to achieve 100% accuracy (i.e., recover all spiked-in standard at quantification with minimal loss during run time) and good precision (i.e., have %RSD <15% to ensure reproducibility). Test medium was removed following chemical exposure, and cell viability was evaluated in the same wells by MTT. […]

The nature of experiment [2]: CEETOX_H295R_CORTISOL_noMTC: CeeTox H295R High-throughput Steroidogenesis Assay for Cortisol, maximum tolerated concentration (MTC) filtered results only (AID 2283916). The note with it: actives raise or lower the signal. A digest of the protocol:
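Cortisol secretion measured by LC-MS/MS after 48 h chemical treatment (final 0.1% DMSO) of forskolin-primed (10 uM, 48 h) H295R cells; gain or loss fitted relative to DMSO, without maximum-tolerated-concentration filtering.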

A short description of experiment [3]: CEETOX_H295R_CORTIC_noMTC: CeeTox H295R High-throughput Steroidogenesis Assay for Corticosterone (CORTIC), maximum tolerated concentration (MTC) filtered results only (AID 2283917). The note with it: actives raise or lower the signal. A digest of the protocol: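 Human adrenal H295R cells were prestimulated 48 h with 10 uM forskolin, then exposed 48 h to chemical in 0.1% DMSO. Medium corticosterone was MTBE-extracted and quantified by HPLC-MS/MS; bidirectional fits versus DMSO, concentrations not MTC-filtered.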

A short description of experiment [4]: CEETOX_H295R_DOC_noMTC: CeeTox H295R High-throughput Steroidogenesis Assay for DOC, maximum tolerated concentration (MTC) filtered results only (AID 2283918). Particulars: actives raise or lower the signal. A digest of the protocol:
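11-Deoxycorticosterone secreted by human adrenal H295R cells quantified by HPLC-MS/MS after 48 h chemical exposure (0.1% DMSO), following 48 h 10 uM forskolin prestimulation. Concentrations not filtered by MTT-derived MTC; bidirectional fitting.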

A short description of experiment [5]: CEETOX_H295R_ESTRADIOL_noMTC: CeeTox H295R High-throughput Steroidogenesis Assay for Estradiol, maximum tolerated concentration (MTC) filtered results only (AID 2283919). Particulars: actives raise or lower the signal. The method, then: CEETOX_H295R is a cell-based, multiplexed-readout assay that uses H295R, a human adrenal gland cell line, with measurements taken at 48 hours after chemical dosing in a 96-well plate.CEETOX_H295R_ESTRADIOL_noMTC is one of 12 assay component(s) measured or calculated from the CEETOX_H295R assay (11 hormones and 1 viability assay). It is designed to make measurements of hormone induction, a form of inducible reporter, as detected with absorbance signals by HPLC-MS-MS technology. The concentrations for these components have not been pre-filtered for the maximum tolerated concentration (MTC) based on the MTT assay (_noMTC).Data from the assay component CEETOX_H295R_ESTRADIOL_noMTC was analyzed into 1 assay endpoint. This assay endpoint, CEETOX_H295R_ESTRADIOL_noMTC, was analyzed with bidirectional fitting relative to DMSO as the negative control and baseline of activity. […]
Cell culture and media preparation procedures were conducted in accordance with OECD Test No. 456 guidelines, with minor modifications. […] For steroid quantification, media samples were shipped to OpAns, LLC (Durham, NC) on dry ice, and samples were thawed to room temperature prior to liquid-liquid extraction. […] Steroid hormones were separated by HPLC, eluted using a reverse phase C18 gradient with electrospray positive ionization, followed by quantification by tandem mass spectrometry (MS/MS). […]

A short description of experiment [6]: CEETOX_H295R_PROG_noMTC: CeeTox H295R High-throughput Steroidogenesis Assay for Progesterone (PROG), maximum tolerated concentration (MTC) filtered results only (AID 2283920). Particulars: actives raise or lower the signal. A digest of the protocol: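 Progesterone secreted into medium was measured by HPLC-MS/MS after MTBE extraction, following 48 h chemical exposure (0.1% DMSO) of forskolin-prestimulated (10 uM, 48 h) H295R adrenal cells. Gain or loss fitted against DMSO; no MTC filtering.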

Experiment [7] in a line: CEETOX_H295R_ESTRONE_noMTC: CeeTox H295R High-throughput Steroidogenesis Assay for Estrone, maximum tolerated concentration (MTC) filtered results only (AID 2283921). The note with it: actives raise or lower the signal. A digest of the protocol: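 Estrone in spent medium, quantified by tandem MS following dansyl chloride derivatization, after 48 h chemical exposure (0.1% DMSO) of forskolin-prestimulated (10 uM, 48 h) H295R cells; concentrations not MTC-filtered, bidirectional fit against DMSO.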

The nature of experiment [8]: CEETOX_H295R_ANDR_noMTC: CeeTox H295R High-throughput Steroidogenesis Assay for Androstenedione (ANDR), maximum tolerated concentration (MTC) filtered results only (AID 2283915). The note with it: actives raise or lower the signal. A digest of the protocol:
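Androstenedione secreted into medium was measured by LC-MS/MS after MTBE extraction. Human adrenal H295R cells received 10 uM forskolin for 48 h before 48 h chemical exposure (0.1% DMSO). Gain or loss fitted against DMSO, including concentrations above the MTT-derived MTC.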

Experiment [9] in a line: CEETOX_H295R_TESTO_noMTC: CeeTox H295R High-throughput Steroidogenesis Assay for Testosterone (TESTO), maximum tolerated concentration (MTC) filtered results only (AID 2283924). Particulars: actives raise or lower the signal. A digest of the protocol:
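Medium testosterone, measured by HPLC-MS/MS after liquid-liquid extraction, was fitted in both directions relative to DMSO without MTC filtering. Adrenal H295R cells received 48 h chemical exposure (0.1% DMSO final) after 48 h forskolin (10 uM) prestimulation; viability by MTT.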

SMILES strings stand for the structures. Activity calls are given as the source filed them. The calls were made as follows, unless noted: active = hit-call score of the fitted dose curve at least 0.9, where 1 is the maximum; inactive = score below 0.9.

PGR (gene 5241), sequence (P06401 whole entry, looked up): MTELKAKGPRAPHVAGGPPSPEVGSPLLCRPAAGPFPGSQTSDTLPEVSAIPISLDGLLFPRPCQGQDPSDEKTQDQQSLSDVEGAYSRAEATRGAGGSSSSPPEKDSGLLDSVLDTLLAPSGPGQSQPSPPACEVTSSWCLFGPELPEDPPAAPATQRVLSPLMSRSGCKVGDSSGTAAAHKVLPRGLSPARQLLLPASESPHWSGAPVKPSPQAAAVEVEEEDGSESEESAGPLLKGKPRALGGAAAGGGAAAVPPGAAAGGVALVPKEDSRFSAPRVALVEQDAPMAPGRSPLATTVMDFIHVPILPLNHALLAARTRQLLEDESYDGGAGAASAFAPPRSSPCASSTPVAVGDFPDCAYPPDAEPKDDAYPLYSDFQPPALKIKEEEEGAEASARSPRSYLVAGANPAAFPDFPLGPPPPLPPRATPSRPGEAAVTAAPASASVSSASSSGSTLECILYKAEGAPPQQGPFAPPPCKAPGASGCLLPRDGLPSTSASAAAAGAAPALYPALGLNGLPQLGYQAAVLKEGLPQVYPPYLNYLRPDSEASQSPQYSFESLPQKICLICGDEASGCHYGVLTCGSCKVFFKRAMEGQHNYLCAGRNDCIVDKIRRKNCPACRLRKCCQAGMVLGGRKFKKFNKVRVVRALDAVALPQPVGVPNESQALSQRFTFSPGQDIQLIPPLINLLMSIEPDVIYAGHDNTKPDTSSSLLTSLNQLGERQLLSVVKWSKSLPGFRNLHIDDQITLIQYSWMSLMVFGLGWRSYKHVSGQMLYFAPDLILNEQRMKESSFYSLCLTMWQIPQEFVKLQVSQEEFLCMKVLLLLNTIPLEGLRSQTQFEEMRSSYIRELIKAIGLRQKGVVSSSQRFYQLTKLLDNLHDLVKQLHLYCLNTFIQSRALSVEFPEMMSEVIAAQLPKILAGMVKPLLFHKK

With `CC(=O)[C@@]1(O)CC[C@H]2[C@@H]3CCC4=CC(=O)CC[C@]4(C)[C@H]3CC[C@@]21C`, the outcome in the experiment with PGR (gene 5241) was inactive.
For orientation: AC50 means the concentration giving half of the maximal activity seen. Regarding `NC(=Nc1ccccc1)Nc1ccccc1`, the result in [1], in experiment [5], in experiment [6] and in experiment [7] was inactive. Further, the AC50 is 44.4 µM (active) in experiment [2], 39.1 µM (active) in experiment [3] and 50 µM (active) in experiment [4].
Take `Nc1nc(=S)c2[nH]cnc2[nH]1`: the AC50 was 74.3 µM (active) in experiment [1]; 77 µM (active) in experiment [8]; 37 µM (active) in [2]; 33.3 µM (active) in experiment [3]; 35.4 µM (active) in experiment [4]; 78.8 µM (active) in [6]. In [9], the AC50 was 74.5 µM (active). Also, the outcome in experiment [5] and in experiment [7] was inactive.
Consider `O=C(Oc1ccccc1)c1cccc(C(=O)Oc2ccccc2)c1`, for which the result in experiment [1], in experiment [8], in experiment [2], in experiment [3], in experiment [4] and in [6] was inactive. Further, the compound was called inactive in experiment [9].
With `C=CCc1ccc(OC)c(OC)c1`, the call in [1], in [2], in experiment [3] and in experiment [4] was inactive.
